# What was measured:
# [1] = molecular target: Serine/threonine-protein kinase MARK2 (Homo sapiens) (UniProt Q7KZI7); conditions: at 1 µM
# [2] = molecular target: PAS domain-containing serine/threonine-protein kinase (Homo sapiens) (UniProt Q96RG2); conditions: at 0.1 µM
# [3] = molecular target: PAS domain-containing serine/threonine-protein kinase (Homo sapiens) (UniProt Q96RG2); conditions: at 1 µM
# [4] = molecular target: Phosphorylase b kinase gamma catalytic chain, skeletal muscle/heart isoform (Homo sapiens) (UniProt Q16816); conditions: at 0.1 µM
# Phosphorylase b kinase gamma catalytic chain, skeletal muscle/heart isoform (Homo sapiens), sequence (Q16816 whole entry, looked up, canonical isoform): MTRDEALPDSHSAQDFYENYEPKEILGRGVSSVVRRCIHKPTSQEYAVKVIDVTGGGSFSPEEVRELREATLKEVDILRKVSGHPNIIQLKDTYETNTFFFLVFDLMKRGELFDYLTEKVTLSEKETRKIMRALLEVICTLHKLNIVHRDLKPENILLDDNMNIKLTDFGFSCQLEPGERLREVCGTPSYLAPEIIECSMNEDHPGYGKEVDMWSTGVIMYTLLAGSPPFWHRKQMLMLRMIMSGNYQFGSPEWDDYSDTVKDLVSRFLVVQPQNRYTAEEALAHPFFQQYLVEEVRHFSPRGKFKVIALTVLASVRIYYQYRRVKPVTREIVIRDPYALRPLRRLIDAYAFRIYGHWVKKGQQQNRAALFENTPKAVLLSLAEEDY
# [5] = molecular target: Phosphorylase b kinase gamma catalytic chain, skeletal muscle/heart isoform (Homo sapiens) (UniProt Q16816); conditions: at 1 µM
# [6] = molecular target: T1, Phosphorylase b kinase gamma catalytic chain, liver/testis isoform (Homo sapiens) (UniProt P15735); conditions: at 0.1 µM
# T1 sequence (whole entry): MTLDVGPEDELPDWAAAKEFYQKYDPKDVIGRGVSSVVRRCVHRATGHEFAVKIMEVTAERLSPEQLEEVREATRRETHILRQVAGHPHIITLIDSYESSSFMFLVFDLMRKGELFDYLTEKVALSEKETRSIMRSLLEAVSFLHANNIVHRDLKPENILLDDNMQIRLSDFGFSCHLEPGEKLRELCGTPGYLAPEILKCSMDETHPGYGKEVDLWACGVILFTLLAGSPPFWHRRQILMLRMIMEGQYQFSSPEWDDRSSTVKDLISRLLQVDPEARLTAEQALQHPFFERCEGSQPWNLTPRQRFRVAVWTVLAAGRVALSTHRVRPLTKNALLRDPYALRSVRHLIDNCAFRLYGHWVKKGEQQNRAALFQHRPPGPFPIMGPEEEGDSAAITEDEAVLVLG
# [7] = molecular target: T1, Phosphorylase b kinase gamma catalytic chain, liver/testis isoform (Homo sapiens); conditions: at 1 µM
# [8] = molecular target: Serine/threonine-protein kinase pim-1 (Homo sapiens) (UniProt P11309); conditions: at 0.1 µM
# Serine/threonine-protein kinase pim-1 (Homo sapiens), sequence (P11309 whole entry, looked up): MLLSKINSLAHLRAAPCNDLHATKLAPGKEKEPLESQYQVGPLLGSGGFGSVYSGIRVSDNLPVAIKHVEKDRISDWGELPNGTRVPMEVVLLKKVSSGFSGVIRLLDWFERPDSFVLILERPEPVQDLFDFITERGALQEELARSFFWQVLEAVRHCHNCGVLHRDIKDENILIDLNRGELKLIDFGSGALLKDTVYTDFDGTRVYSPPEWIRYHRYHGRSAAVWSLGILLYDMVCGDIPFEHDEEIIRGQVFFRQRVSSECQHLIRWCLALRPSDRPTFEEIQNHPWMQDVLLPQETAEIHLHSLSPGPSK
# [9] = molecular target: Serine/threonine-protein kinase pim-1 (Homo sapiens) (UniProt P11309); conditions: at 1 µM
# [10] = molecular target: Serine/threonine-protein kinase pim-2 (Homo sapiens) (UniProt Q9P1W9); conditions: at 0.1 µM;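 also: reported value is the mean percent inhibition of PIM2, measured in the GSK PKIS kinase inhibitor set screen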
# Serine/threonine-protein kinase pim-2 (Homo sapiens), sequence (Q9P1W9 whole entry, looked up): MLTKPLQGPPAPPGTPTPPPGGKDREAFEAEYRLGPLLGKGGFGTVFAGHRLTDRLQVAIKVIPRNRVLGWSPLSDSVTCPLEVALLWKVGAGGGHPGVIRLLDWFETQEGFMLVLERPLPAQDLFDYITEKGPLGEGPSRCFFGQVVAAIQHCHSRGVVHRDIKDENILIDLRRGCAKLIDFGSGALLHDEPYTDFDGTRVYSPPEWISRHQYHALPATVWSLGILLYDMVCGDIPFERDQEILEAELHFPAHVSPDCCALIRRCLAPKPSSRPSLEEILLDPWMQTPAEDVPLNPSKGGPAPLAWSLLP
# Serine/threonine-protein kinase MARK2 (Homo sapiens), sequence (Q7KZI7 whole entry, the tested form may be a part): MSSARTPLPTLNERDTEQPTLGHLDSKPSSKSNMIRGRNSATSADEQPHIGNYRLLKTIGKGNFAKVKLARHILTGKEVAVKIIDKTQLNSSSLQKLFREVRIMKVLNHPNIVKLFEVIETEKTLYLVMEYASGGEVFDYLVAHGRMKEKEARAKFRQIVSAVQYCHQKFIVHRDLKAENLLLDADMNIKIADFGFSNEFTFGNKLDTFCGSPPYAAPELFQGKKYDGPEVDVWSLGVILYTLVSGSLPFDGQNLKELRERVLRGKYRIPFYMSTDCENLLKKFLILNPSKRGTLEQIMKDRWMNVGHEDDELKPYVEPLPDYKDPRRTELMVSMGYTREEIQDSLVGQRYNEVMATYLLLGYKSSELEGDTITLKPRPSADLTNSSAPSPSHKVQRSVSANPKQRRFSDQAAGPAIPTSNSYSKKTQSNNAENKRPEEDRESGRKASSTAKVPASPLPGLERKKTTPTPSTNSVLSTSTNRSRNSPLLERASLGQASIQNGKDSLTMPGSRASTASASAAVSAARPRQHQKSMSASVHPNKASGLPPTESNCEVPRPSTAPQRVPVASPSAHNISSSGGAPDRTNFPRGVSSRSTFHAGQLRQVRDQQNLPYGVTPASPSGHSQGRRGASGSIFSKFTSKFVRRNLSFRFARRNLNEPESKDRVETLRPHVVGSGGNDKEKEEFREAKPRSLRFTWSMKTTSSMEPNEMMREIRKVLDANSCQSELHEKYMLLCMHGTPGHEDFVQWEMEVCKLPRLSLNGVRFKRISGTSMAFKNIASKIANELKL
# PAS domain-containing serine/threonine-protein kinase (Homo sapiens), sequence (Q96RG2 whole entry, the tested form may be a part, canonical isoform): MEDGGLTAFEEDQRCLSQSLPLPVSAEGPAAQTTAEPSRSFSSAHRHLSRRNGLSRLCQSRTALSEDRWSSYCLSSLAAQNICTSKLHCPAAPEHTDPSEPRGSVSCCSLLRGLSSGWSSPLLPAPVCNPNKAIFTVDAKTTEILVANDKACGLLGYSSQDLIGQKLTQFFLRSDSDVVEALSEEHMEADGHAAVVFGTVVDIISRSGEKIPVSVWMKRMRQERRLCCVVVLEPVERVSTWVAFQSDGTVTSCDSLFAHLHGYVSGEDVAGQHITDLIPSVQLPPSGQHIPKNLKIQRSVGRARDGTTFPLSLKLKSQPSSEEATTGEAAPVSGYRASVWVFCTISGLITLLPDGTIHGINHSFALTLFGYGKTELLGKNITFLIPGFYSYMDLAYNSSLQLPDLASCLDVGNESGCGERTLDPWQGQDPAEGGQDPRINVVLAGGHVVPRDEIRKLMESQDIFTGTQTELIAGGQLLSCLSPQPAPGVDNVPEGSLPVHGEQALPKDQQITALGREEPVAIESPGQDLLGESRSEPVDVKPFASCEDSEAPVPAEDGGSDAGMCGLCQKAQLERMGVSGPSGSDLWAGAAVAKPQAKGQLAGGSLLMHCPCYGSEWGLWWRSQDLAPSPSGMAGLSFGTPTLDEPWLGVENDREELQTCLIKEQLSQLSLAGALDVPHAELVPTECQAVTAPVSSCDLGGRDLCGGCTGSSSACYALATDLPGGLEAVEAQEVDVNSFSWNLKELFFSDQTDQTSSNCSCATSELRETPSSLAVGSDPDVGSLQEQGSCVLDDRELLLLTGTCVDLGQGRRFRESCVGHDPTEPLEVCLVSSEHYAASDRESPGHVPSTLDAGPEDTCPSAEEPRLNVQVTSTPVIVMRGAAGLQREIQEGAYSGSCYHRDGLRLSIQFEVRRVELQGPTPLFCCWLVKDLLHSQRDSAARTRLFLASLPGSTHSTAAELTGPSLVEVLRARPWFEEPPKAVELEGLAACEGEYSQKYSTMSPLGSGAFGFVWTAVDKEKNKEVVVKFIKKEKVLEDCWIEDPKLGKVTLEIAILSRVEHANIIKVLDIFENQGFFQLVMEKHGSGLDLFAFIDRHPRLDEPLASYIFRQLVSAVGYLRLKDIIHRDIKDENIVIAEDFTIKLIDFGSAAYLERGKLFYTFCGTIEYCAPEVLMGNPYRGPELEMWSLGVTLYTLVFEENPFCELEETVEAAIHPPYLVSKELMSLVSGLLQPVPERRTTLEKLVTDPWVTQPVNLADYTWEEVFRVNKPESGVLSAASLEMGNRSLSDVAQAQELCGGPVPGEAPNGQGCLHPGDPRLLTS
Compound,inhibition [1],inhibition [2],inhibition [3],inhibition [4],inhibition [5],inhibition [6],inhibition [7],inhibition [8],inhibition [9],inhibition [10]
CN1CCC(n2cnc(-c3ccc(F)cc3)c2-c2ccnc(N)n2)CC1,-0.63%,-0.52%,1.84%,1.61%,5.65%,2.82%,2.94%,2.59%,19.3%,0.18%
Nc1ncc(-c2cccc(S(N)(=O)=O)c2)c2scc(-c3ccc(F)c(Cl)c3)c12,2.5%,0.62%,1.05%,4.52%,5.24%,6.23%,6.66%,0.81%,0.67%,0.52%
CCOc1ccc2c(-c3ccnc(Nc4cccc(C(F)(F)F)c4)n3)cnn2n1,0.82%,0.62%,0.46%,2.65%,6.48%,3.64%,3.92%,-1.05%,-1.35%,0.55%
COc1cccc(-n2ncc3c(N/N=C/c4ccc(F)cc4)ncnc32)c1,1.76%,0.08%,0.35%,2.66%,5.43%,5.34%,6.87%,1.15%,1.15%,-0.5%
CC1=C(C(=O)Nc2cc(Cl)c3[nH]ncc3c2)C(c2ccc(C(F)(F)F)cc2)CC(=O)N1 (stereo not given),5.38%,-0.35%,0.16%,3.83%,6.61%,3.02%,4.01%,0.67%,0.15%,0.31%
COc1ccc2[nH]c3c4[nH]c5ccc(OC)cc5c4c4c(c3c2c1)C(=O)NC4=O,11.8%,-0.49%,-1.47%,48.4%,73.3%,9.06%,39.8%,28.7%,74.2%,21.4%
COC(=O)c1sc(-n2cnc3cc(OC)c(OC)cc32)cc1OCc1ccccc1C(F)(F)F,2.26%,-1.52%,-2.77%,4.45%,5.4%,4.03%,0.9%,0.49%,1%,0.49%
CC(C)COC(=O)c1ccc2c(c1)/C(=C/Nc1ccc(S(N)(=O)=O)cc1)C(=O)N2,70.5%,0.36%,2.64%,12.2%,50.5%,-1.63%,16.4%,3.92%,27.8%,0.83%
NS(=O)(=O)c1ccc(N/N=C2\C(=O)Nc3ccc4ncccc4c32)cc1,35.3%,-0.19%,-1.87%,11.2%,50%,3.72%,14.1%,1.89%,15.9%,1.2%
[O-][S+]1CCN(Cc2ccc(-c3ccc4ncnc(Nc5ccc(OCc6cccc(F)c6)c(Cl)c5)c4c3)o2)CC1,2.61%,0.34%,0.46%,5.93%,8.77%,7.01%,6.77%,0.76%,2.24%,0.73%
O=C(O[C@H]1CN[C@H](C#Cc2cc3ncnc(Nc4ccc(Cc5ccccc5)cc4)c3s2)C1)N1CCOCC1,0.4%,0.94%,0.47%,3.11%,3.13%,3.27%,2.45%,1.81%,0.55%,0.21%
O=C(Nc1n[nH]c2cc(-c3ccc(F)cc3)ccc12)C1CC1,2.24%,-0.52%,-1.02%,3.89%,6.4%,6.96%,2.35%,0.88%,3.11%,-0.18%
COc1ccc2c(-c3ccnc(Nc4cccc(OC(F)(F)F)c4)n3)cnn2n1,2.62%,-0.05%,0.2%,2.28%,8.92%,6.32%,8.34%,1.24%,0.36%,-0.29%
COc1ccc(-c2nn3ncccc3c2-c2ccnc(Nc3ccc4c(c3)OCCO4)n2)cc1,-0.07%,1.07%,0.37%,2.6%,6.21%,0.91%,0.83%,0.46%,-0.36%,0.54%
CCCN(CCS(C)(=O)=O)Cc1ccc(-c2ccc3ncnc(Nc4ccc(OCc5cccc(F)c5)c(Cl)c4)c3c2)o1,-0.2%,0.15%,-0.42%,1.09%,2.68%,1.93%,1.35%,0.83%,0.67%,-0.45%
COc1cc2c(cc1Nc1nc(Nc3ccsc3C(N)=O)c3cc[nH]c3n1)N(C(=O)CN(C)C)CCC2(C)C,9%,-1.55%,-1.18%,18.5%,62%,5.83%,6.91%,68.4%,93.3%,2.12%
CNC(=O)c1cncc(/C=C/c2ccccc2Cl)c1,0.58%,1.8%,4.02%,-1.06%,2.44%,1.88%,5.64%,0.54%,0.89%,0.13%

Compound,inhibition [1],inhibition [2],inhibition [3],inhibition [4],inhibition [5],inhibition [6],inhibition [7],inhibition [8],inhibition [9],inhibition [10]
COc1cc(/C=N/Nc2ncnc3[nH]ncc23)ccc1O,17.5%,-0.24%,1.75%,4.58%,16.6%,4.03%,8.53%,1.55%,10.9%,0.15%
COc1ccc(-c2cc3c(N)ncnc3o2)cc1,3.33%,1.26%,0.48%,0.47%,2.53%,-1.54%,-2.23%,-1.06%,2.3%,0.27%
Cc1cccc2c1NC(=O)/C2=N\Nc1ccc(S(N)(=O)=O)cc1,1.34%,0.5%,-1.79%,-1.4%,2.98%,3.6%,2.88%,1.4%,-0.19%,0.28%
COc1ccc(CNC(=O)c2ccc(-c3cc(-c4nnc(C)o4)ccc3C)cc2)cc1,0.82%,2.29%,8.41%,3.84%,6.56%,3.12%,9.31%,1.62%,1.96%,2.9%
c1cc(-c2cnn3nc(N4CCOCC4)ccc23)nc(NC2CC2)n1,7.93%,0.49%,-0.94%,3.94%,29.5%,6.12%,12.2%,0.22%,3.37%,-0.29%
CNC(=O)c1cccc(C#Cc2cncnc2Nc2ccc(OCc3cccc(F)c3)c(Cl)c2)c1,-2.06%,0.44%,0.79%,-2.47%,2.19%,2.39%,3.44%,0.55%,0.54%,0.37%
CC(=O)NCc1cccc(C#Cc2cncnc2Nc2ccc(OCc3cccc(F)c3)c(Cl)c2)c1,1.33%,-0.91%,-1.6%,3.33%,5.96%,-0.18%,-1.04%,1.13%,0.22%,0.41%
c1ccc(-c2nc3n(c2-c2ccc4c(c2)OCO4)CCC3)nc1,1.22%,-5.85%,-0.24%,3.66%,2.79%,1.19%,0.01%,0.37%,0.72%,-0.34%
CCc1nn2ncccc2c1-c1ccnc(NC2CC2)n1,1.56%,1.03%,0.63%,1.42%,2.68%,2.15%,3.73%,0.19%,1.72%,0.29%
O=S(=O)(CCNCc1ccc(-c2ccc3ncnc(Nc4ccc(OCc5cccc(F)c5)c(Cl)c4)c3c2)o1)c1ccccc1,-0.14%,-0.06%,0.32%,5.41%,9.29%,7.91%,7.71%,-0.13%,1.9%,0.44%
COC(=O)Nc1nc2ccc(S(=O)(=O)c3ccc(NC(=O)Nc4cc(C(F)(F)F)ccc4F)cc3)cc2[nH]1,1.75%,0.31%,-0.77%,1.75%,1.03%,2.73%,0.31%,0.78%,1.71%,-0.06%
CC(=O)Nc1cccc(C#Cc2cncnc2Nc2ccc(OCc3cccc(F)c3)c(Cl)c2)c1,0.33%,1.37%,-0.46%,0.65%,1.71%,3.82%,1.55%,1.32%,0.75%,0.84%
N#Cc1c(NC(=O)c2ccc(F)cc2)sc2c1CCCC2,0%,-0.36%,0.96%,1.21%,2.76%,1%,1.36%,-1.04%,-0.95%,-0.39%
CNC(=O)c1cc(-c2ccc(F)cc2)cc(-c2ccc(S(=O)(=O)N3CCCC3)cc2)c1N,1.52%,0.47%,-0.16%,2.9%,4.24%,3.8%,3.18%,0.06%,0.44%,-0.39%
Clc1ccc(-c2nn3ncccc3c2-c2ccnc(Nc3ccccc3)n2)cc1,0.63%,-0.14%,0.05%,1.22%,3.66%,0.85%,0.51%,0.13%,0.33%,0.34%
COc1cc2ncn(-c3cc(OCc4ccccc4C(F)(F)F)c(C(=O)N(C)C)s3)c2cc1OC,-0.58%,-1.08%,0.41%,-0.58%,1.87%,-1.54%,-0.32%,0.36%,-0.31%,-0.26%

# Reference: ChEMBL document CHEMBL1961873, “Compounds: GSK PKIS; Assays: Nanosyn kinase panel” (2012)
